Data reported in PubChem BioAssay AID449739 (Vanderbilt High Throughput Screening Facility, 2010).
In all, about 100,000 compounds went through this assay and about 4,200 (4.2%) were called active. The sample holds actives, similar compounds and a random draw of the others, so the mix is not that of the screen. Values without a mark were called inactive.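 How the source made its calls: active means single-dose well whose peak fluorescence ratio is a statistical outlier from its plate by either plate-standardised score or position-corrected B-score; inactive means the rest.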

Biological target: Voltage-dependent T-type calcium channel subunit alpha-1H (Homo sapiens) (UniProt O95180)
Assay: Cav3.2 calcium influx blockers – cell-based, Fluo-4 calcium fluorescence, FDSS, MLSMR library, primary screen (AID 449739)
Details: Cav3.2-expressing cells, at 10 µM, hits give low values

Chain of Voltage-dependent T-type calcium channel subunit alpha-1H (Homo sapiens) (O95180 whole entry, looked up): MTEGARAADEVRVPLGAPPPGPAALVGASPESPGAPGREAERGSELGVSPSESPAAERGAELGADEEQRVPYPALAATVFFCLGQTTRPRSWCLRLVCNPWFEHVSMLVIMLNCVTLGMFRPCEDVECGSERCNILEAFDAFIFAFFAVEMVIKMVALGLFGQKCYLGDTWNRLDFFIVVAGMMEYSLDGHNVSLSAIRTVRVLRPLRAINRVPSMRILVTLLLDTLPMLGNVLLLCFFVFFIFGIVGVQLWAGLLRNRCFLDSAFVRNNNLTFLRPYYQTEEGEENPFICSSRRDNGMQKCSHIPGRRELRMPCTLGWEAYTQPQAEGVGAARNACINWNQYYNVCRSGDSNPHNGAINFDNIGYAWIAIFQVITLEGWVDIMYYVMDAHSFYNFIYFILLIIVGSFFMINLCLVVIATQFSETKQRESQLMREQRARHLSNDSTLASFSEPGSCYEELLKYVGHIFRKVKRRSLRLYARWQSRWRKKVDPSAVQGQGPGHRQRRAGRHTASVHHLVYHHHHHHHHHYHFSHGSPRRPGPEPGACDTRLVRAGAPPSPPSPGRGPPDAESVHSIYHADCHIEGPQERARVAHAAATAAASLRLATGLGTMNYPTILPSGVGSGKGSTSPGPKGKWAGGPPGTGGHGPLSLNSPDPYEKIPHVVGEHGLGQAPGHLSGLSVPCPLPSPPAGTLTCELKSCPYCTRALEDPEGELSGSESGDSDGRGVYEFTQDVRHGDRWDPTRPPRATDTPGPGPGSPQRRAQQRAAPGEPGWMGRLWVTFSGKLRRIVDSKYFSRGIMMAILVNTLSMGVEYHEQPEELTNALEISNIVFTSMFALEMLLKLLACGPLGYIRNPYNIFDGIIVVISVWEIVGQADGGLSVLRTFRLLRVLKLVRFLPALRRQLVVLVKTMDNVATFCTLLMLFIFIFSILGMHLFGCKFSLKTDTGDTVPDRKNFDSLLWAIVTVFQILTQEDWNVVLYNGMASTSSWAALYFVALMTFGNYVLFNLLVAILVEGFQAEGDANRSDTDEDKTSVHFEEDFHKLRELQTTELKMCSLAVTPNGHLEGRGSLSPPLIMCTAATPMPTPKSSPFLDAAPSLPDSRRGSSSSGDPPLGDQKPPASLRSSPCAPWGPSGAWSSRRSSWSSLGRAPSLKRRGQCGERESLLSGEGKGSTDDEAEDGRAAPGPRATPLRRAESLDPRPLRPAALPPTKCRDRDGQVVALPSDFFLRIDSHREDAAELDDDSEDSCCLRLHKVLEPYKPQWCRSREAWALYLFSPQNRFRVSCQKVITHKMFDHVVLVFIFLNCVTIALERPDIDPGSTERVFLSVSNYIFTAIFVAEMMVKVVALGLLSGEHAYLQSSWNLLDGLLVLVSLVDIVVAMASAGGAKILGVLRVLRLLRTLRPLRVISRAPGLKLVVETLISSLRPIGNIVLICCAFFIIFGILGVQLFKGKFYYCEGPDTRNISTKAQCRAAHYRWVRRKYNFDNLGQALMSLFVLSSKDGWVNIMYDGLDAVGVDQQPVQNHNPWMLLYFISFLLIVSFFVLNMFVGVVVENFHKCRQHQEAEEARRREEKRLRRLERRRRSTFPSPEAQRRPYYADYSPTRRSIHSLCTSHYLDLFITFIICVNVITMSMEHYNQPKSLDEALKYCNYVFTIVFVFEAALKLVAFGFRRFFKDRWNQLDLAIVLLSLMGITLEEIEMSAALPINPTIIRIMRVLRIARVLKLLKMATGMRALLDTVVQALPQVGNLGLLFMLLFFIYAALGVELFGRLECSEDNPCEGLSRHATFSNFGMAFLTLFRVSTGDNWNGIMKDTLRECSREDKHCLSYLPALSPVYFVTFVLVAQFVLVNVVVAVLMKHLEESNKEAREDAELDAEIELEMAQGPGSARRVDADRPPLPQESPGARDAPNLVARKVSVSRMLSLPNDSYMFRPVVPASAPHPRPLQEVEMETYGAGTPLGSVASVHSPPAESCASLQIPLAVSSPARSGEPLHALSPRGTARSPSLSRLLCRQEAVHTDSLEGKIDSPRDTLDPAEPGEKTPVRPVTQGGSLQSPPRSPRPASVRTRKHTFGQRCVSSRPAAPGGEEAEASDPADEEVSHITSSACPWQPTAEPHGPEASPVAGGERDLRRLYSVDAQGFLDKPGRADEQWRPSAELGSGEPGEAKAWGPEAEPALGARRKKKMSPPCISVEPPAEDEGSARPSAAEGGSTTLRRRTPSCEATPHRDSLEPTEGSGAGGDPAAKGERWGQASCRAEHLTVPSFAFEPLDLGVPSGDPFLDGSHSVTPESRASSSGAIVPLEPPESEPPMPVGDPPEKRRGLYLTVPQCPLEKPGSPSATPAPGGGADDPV

Compound | B-score
Cc1cc(C(=O)OCC(=O)NCc2ccco2)c(C)n1-c1ccccc1 | -4.45 (active)
Cc1ccccc1NC(=O)Cc1nnc(SCC(=O)N2CCN(c3ccccc3)CC2)n1C | 0.445
O=C(NCc1ccco1)c1ccc(Cn2c(=O)c3sccc3n(Cc3ccc(F)cc3)c2=O)cc1 | -3.42 (active)
CS(=O)(=O)N(CC(O)Cn1c2ccccc2c2ccccc21)c1cccc2ccccc12 (configuration not stated) | 1.02
COC(=O)c1sccc1N/N=C(\C)c1ccc(F)c(Cl)c1 | -0.109
Cc1cc([N+](=O)[O-])c(NC2CCCCC2)c([N+](=O)[O-])c1 | -0.266
O=C(CN1CCCCCC1)N1c2ccccc2Sc2ccc(C(F)(F)F)cc21 | -4.47 (active)
O=C(Nc1nnc(CCOCCOCCc2nnc(NC(=O)c3ccco3)s2)s1)c1ccco1 | 0.766
Cc1ccc(Cl)cc1NC(=O)COC(=O)C1CCCCC1 | -0.13
Cc1cc(C)cc(NC(=O)c2cccc(NC(=O)C3C4CC5OC(=O)C3C5C4)c2)c1 (configuration not stated) | -0.673
COc1cccc(NC(=O)c2nn(C34CC5CC(CC(C5)C3)C4)cc2[N+](=O)[O-])c1 | -4.14 (active)
NC(=O)[C@H]1CC2(CC(c3cccc(NC(=O)[C@H]4CCC(=O)N4)c3)=NO2)CN1C(=O)c1ccccc1C(=O)c1ccccc1 (some centres not stated) | -0.157
CC(C)(C)n1nnnc1C(c1ccc(Cl)cc1)N1CCSCC1 (configuration not stated) | -2.81 (active)
CC(Oc1ccc2ccccc2c1)C(=O)NNC(=S)NC(=O)c1ccco1 (configuration not stated) | -7.25 (active)
CCOC(=O)N1CCN(C(=O)CN(c2ccc(C)c(C)c2)S(=O)(=O)c2ccccc2)CC1 | -1.16
N/C(=N\OC(=O)CCC1CCCCC1)c1ccccn1 | 0.693
Cc1ccc(-c2nn(-c3ccccc3)cc2/C=N/NC(=O)c2ccc3c(c2)OCO3)cc1 | -3.75
Cc1cc(-c2cccs2)nc(-n2cccc2)n1 | 0.352
CCOC(=O)c1cccc(NC(=O)c2ccc(F)cc2F)c1 | 0.631
CCC(C)[C@@H](C(=O)N1CCNCC1)n1cc(CCCCN)nn1 (some centres not stated) | 0.219
CCOc1c2ccc(C(=O)NCc3ccc(OC(F)(F)F)cc3)cc2nn1C | -1.9
COC(=O)c1nc(NC(=O)c2ccc(Cl)cc2)n[nH]1 | 1.01
O=C(Nc1cccc2ncccc12)C(Cl)(Cl)Cl | 1.36

Compound | B-score
CC(=O)NC(Cc1c[nH]c2ccccc12)C(=O)O (configuration not stated) | 1.52
O=C(CSC1=Nc2ccccc2C2=NC(CC(=O)NCc3ccco3)C(=O)N12)NCc1ccco1 (configuration not stated) | 0.442
O=C(Cc1ccc(-n2c(=O)c3sccc3n(Cc3ccc(F)cc3)c2=O)cc1)NCc1ccco1 | -0.875
Cc1cc2c(c(=O)n1Cc1ccco1)C(c1ccccc1)C(C#N)=C(N)O2 (configuration not stated) | 0.691
CNC(=O)c1csc(-c2ccccc2)n1 | 0.414
C=C1CCN([C@@H](Cc2ccccc2)C(=O)N2CCOCC2)S(=O)(=O)c2ccccc21 | 0.119
CCNC(=S)N1CCN(C(=O)c2ccco2)CC1 | -0.0983
COC(=O)C1=C(Nc2ccc(C)cc2)C=C(C)C(C(=O)OC)C1c1ccc(F)cc1 (configuration not stated) | -5.1 (active)
CC1=CC(C)(C)N(C(=O)CSc2nccn2C)c2cc(C)ccc21 | -0.49
CSc1nsc(SC)c1NC(=O)OC1CCCCC1 | -4.23 (active)
CNC(=O)CN1C(=O)c2ccccc2S1(=O)=O | 0.319
CCOc1cc(-c2noc(CCC(=O)N3CCOCC3)n2)ccc1OC | 0.164
O=[N+]([O-])c1ccccc1NCc1ccc(Cl)cc1 | -0.134
COc1cccc2c1OCC(C(=O)NCc1ccc(Cl)cc1Cl)=C2 | -1.48
O=C(NCc1ccccc1)C1=C[C@H](C2CC2)C[C@H](OCc2ccc(CO)cc2)O1 | -0.049
Cc1ccc(C)c(N(CC(=O)NCc2ccco2)C(=O)CCC(=O)Nc2ccccn2)c1 | -2.66
O=C(NC1CC1)C1=C[C@H](c2c[nH]c3ccccc23)C[C@H](OCc2ccc(CO)cc2)O1 | -0.0426
CCOc1ccccc1N(CC(=O)NC1CCCCC1)C(=O)CCCC(=O)Nc1ccccn1 | -8.92 (active)
CC(C)CNC(=O)CC(c1ccccc1)c1c(O)ccc2ccccc12 (configuration not stated) | -6.12 (active)
COc1ccc(OC)c(NC(=O)CCN2CCC(C)CC2)c1 | -3.95 (active)
CCCCCCCCOC1OC(CO)C(O)C(O)C1NC(C)=O (configuration not stated) | 0.195
O=c1c2ccccc2c(-c2ccc(Br)cc2)nn1Cc1ccccc1 | 0.372
CCOC(=O)c1ccc(NC(=O)c2nc[nH]c2C(=O)N[C@@H](CCCCNC(=O)OC(C)(C)C)C(=O)OC(C)(C)C)cc1 | -0.307

Compound | B-score
Cn1cccc1Cc1nnc(SCC(=O)NCCc2ccccc2)n1-c1ccc(F)cc1 | -2.55
Cn1cnc([N+](=O)[O-])c1Sc1ccccc1 | 0.333
CCOc1c2ccc(C(=O)NCc3ccc4c(c3)OCO4)cc2nn1C | 0.329
COC(=O)c1ccc(Sc2ccc(F)cc2)c(N)c1 | -2.9
O=C(CSc1nc2ccccc2o1)N1CCN(c2ccccc2)CC1 | -0.102
COc1cc(C2OC(c3cc(OC)c(OC)c(OC)c3)C(C)C2C)cc(OC)c1OC (configuration not stated) | -2.38
COC(C[C@@H]1O[C@@H]1C(=O)[C@@H](C)OCc1ccccc1)OC | 0.0102
CCCCNC(=S)NNC(=O)c1cc(C)on1 | 0.531
Cc1c(NC(=O)CCCOc2ccccc2)cccc1[N+](=O)[O-] | -0.161
C#CCNC(=O)[C@H](Cc1ccc(C(=O)c2ccccc2)cc1)NC(=O)OC(C)(C)C | 0.229
CC(C)C[C@H](NC(=O)Nc1cccc(C(F)(F)F)c1)C(=O)O | 0.25
CC(=O)Nc1ccccc1C(=O)C(=O)Nc1ccc(F)cc1 | 0.288
ONC(=Nc1ccc(Cl)cc1)c1ccccc1Cl | -1.41
O=C(Nc1ncc2c(n1)-c1ccccc1OC2)c1ccc(Cl)cc1 | -4.5 (active)
COc1ccc(CCNC(=O)C2CCN(c3nn4c(=O)cc(C)nc4s3)CC2)cc1OC | 0.351
CCCC(=O)Nc1c(O)c2ccccc2[nH]c1=O | -0.361
CS(=O)(=O)N(CC(=O)N1CCN(c2ccc(F)cc2)CC1)C1CCCCC1 | 1.32
COC(=O)C1=C(C(=O)OC)[C@@H]2N(C)c3ccccc3[C@@]23C[C@@H](C(=O)OC)N(C(C)=O)C3=N1 | 0.294
N#Cc1nc(Cc2cccc3ccccc23)oc1NCc1ccc2c(c1)OCO2 | -7.29 (active)
Cc1ccc(-c2noc(CCC(N)=O)n2)cc1 | 0.127
COc1cccc(N(CC(=O)N2CCc3ccccc3C2)S(C)(=O)=O)c1 | 1.04
CCOC(=O)c1sc2nc(SC)nc(-c3ccccc3)c2c1N | -0.0983
CCOC(=O)C1CCCN(C(=O)CN(c2ccc(OC)cc2)S(=O)(=O)c2c(C)noc2C)C1 (configuration not stated) | 0.012

Compound | B-score
COCCOCCn1cnc2ccccc21 | 0.734
N#CCc1c(C#N)c(N)nc(N2CCCC2)c1C#N | 0.949
CN(c1ccccc1)c1ccc(/C=c2\s/c(=C(/C#N)C(=O)C(C)(C)C)n(Cc3ccco3)c2=O)cc1 | -7.8 (active)
C(=N/N1CCN(c2ccccc2)CC1)/c1cccs1 | 0.219
Cc1ccc2cc(CCNC(=O)c3c(-c4ccccc4Cl)noc3C)c(=O)[nH]c2c1 | -4.54 (active)
COC(C/C=C/C(=O)[C@@H](C)OCc1ccccc1)OC | -1.65
O=C(NCCCCc1ccccc1)C1CC(c2ccc([N+](=O)[O-])cc2)=NO1 (configuration not stated) | -2.65
COc1ccc(CN2[C@@H](CC(=O)O)c3cc(F)ccc3S2(=O)=O)cc1 | -2.11
Cc1nn(CC(=O)Nc2nc3ccccc3s2)c(C)c1[N+](=O)[O-] | -1.65
COc1ccc(NC(=O)c2cccc(NC(=O)c3ccco3)c2)c(OC)c1 | -2.2
CCO[C@@H]1OC(C(N)=O)=C[C@H](c2ccc(Br)cc2)[C@H]1CCCO | 0.335
O=C(CSCc1ccccc1Cl)NNC(=O)c1ccccc1 | -0.234
C=CCn1c(SCc2cc(C(=O)OC)c(C)o2)nnc1-c1ccncc1 | 0.333
CC(C)(C)n1nnnc1C(c1ccc(F)cc1)N1CCN(Cc2ccc3c(c2)OCO3)CC1 (configuration not stated) | -3.16
Cn1cc(CCC(=O)NCc2ccc3c(c2)OCO3)c2ccccc21 | -2.19
CCN(CC)S(=O)(=O)c1ccc(NC(=O)CN(c2cccc(F)c2)S(C)(=O)=O)cc1 | -6.56 (active)
Cc1[nH]n(-c2ccc(Cl)cc2)c(=O)c1/C=N/n1c(C)nc2ccccc2c1=O | -2.58
CC(C)C(c1nnnn1C1CCCC1)N1CCN(c2ccccc2F)CC1 (configuration not stated) | -2.85
O=C(COC(=O)C12CC3CC(CC(C3)C1)C2)NCc1ccco1 | -0.704
O=C(NCc1ccccc1)[C@H]1C[C@@H]1[C@H](NP(=O)(c1ccccc1)c1ccccc1)c1ccccc1 | -4.19 (active)
Cc1ccc(C(=O)Nc2ccc3c(c2)OCO3)cc1S(=O)(=O)N1CCCCC1 | -5.28 (active)
O=C(O)C1CC=C(Cl)CC1C(=O)NCc1ccccc1 (configuration not stated) | 0.671
COc1ccc(-c2[nH]nc(-c3ccccc3)c2-c2nc3ccccc3[nH]2)cc1 | -6.24 (active)
